From PubChem BioAssay (NCATS)
Values without a mark were called inactive. Active and inactive are the calls of the source. The call rests on the fitted dose curve; in most records, active means well fitted curve in the direction sought with a large enough effect; inconclusive means small, poorly fitted or top-dose-only effect, or another doubt; inactive means no such curve, though single readings can be large or run the other way. Residues, ends and D or L forms follow the SMILES beside them. *: point of attachment. Cbz = O=C(OCc1ccccc1)*

Target: alpha-glucosidase (Oryza sativa, rice) (UniProt Q653V4)
Experiment: Counterscreen for Glucocerebrosidase Inhibitors: qHTS Assay for Rice alpha-Glucosidase at pH 5.0 (AID 997);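 further: 0% = full activity with enzyme and -100% = basal without enzyme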
Conditions: rice alpha-glucosidase enzyme activity; series mostly up to 76.9 µM; activity change, negative = inhibition: at the top concentration
Text: NIH Chemical Genomics Center [NCGC]
NIH Molecular Libraries Screening Centers Network [MLSCN]
PI Name: Zheng, Wei [NIH]
Alpha-glucosidase is responsible for hydrolysis of terminal, non-reducing 1,4-linked alpha-D-glucose residues with release of alpha-D-glucose. It is a lysosomal hydrolase that is required for the degradation of a small percentage (1-3%) of cellular glycogen in human. Deficiency of this enzyme results in glycogen-storage disease type II (GSDII), also referred to as Pompe disease, an autosomal recessive disorder. Structurally normal glycogen is accumulated in lysosomes and cytoplasm in affected patients, primarily in muscle tissues. Excessive glycogen storage within lysosomes may interrupt normal functioning of other organelles and leads to cellular injury. In turn, this leads to enlargement and dysfunction of the entire organ involved (eg, cardiomyopathy and muscle weakness).
It has reported that the improper folding and trafficking of alpha-glucosidase resulted from the genetic mutations may account for a significant number of Prope patients. […] We optimized this alpha-glucosidase assay in 1536-well plate format for identifying the novel small molecule inhibitors with the structures other than the sugar analogs in order to develop the new pharmacological chaperones.
NCGC Assay Protocol Summary:
This is a fluorogenic enzyme assay with 4-methylumbelliferyl-alpha-D-pyranoside as the substrate and rice alpha-glucosidase as the enzyme preparation. Upon the hydrolysis of this fluorogenic substrate, the resulting product, 1. 4-methyllumbelliferone, can be excited at 365 nm and emits at 440 nm which can be detected by a standard fluorescence plate reader. Data were normalized to the controls for basal activity (without enzyme) and 100% activity (with enzyme). In the AC50 values were determined from concentration-response data modeled with the standard Hill equation.
Assay buffer: 50 mM citric acid, 0.005% Tween-20, pH 5.0. (pH 5.0 is an optimal condition for this enzyme assay)
1536-well assay protocol for the human alpha-glucosidase:
(1) Add 2 ul/well of enzyme (4 nM final)
(2) Add 23 nL compounds in DMSO solution. The final titration was 0.7 nM to 77 uM.
(3) Add 1 ul of substrate (400 uM final)
(4) Incubate at room temperature for 20 min.
(5) Add 2 ul stop solution (1M NaOH and 1M Glycine mixture, pH 10)
(6) Detect the assay plate in a ViewLux plate reader (PerkinElmer) with Ex=365 nm and Em=440nm.
Keywords: Alpha-glucosidase, Prope Disease, pharmacological chaperone, chaperone therapy, high throughput screening, alpha-glucosidase inhibitor, MLSMR, MLSCN, NIH Roadmap, qHTS and NCGC

Compound	activity change, negative = inhibition [%]	outcome
O=C(O)C1=CCNCC1	-4.62	
NCCCCN=C(N)N	-2.61	
COc1ccccc1N1CCN(CCCNc2c(C)c(=O)n(C)c(=O)n2C)CC1	-1	
N#CC(C#N)=C(N)/C(C#N)=C/c1ccc(O)cc1	-4.79	
Cc1ccc([N+](=O)[O-])cc1S(=O)(=O)N(C)C		inactive
Nc1ccc(-c2ccc3ccccc3n2)cc1	-1.94	
COc1ccc2c(c1)c(CC(=O)O)c(C)n2Cc1ccc(Cl)cc1	-1.42	
NC(=Nc1ccccc1)NC(=O)c1nc(Cl)c(N)nc1N	0.442	
N#C/C(=C\c1ccc(O)c(O)c1)C(=O)NCCc1ccccc1	0.731	
COCc1nc2c([nH]1)c(=O)n(C)c(=O)n2CC(C)C	-1.76	
CCCCCCCCCCC/C=C\C(C)(C)/C=C\CCCC(=O)O	-7.82	
C#CCn1c(=O)c2c(ncn2C)n(C)c1=O	-4.39	
Cc1cc2c(cc1Cl)N(C(=O)Nc1ccnc3ccccc13)CC2	-2.07	
O=c1[nH]c(=O)c2nc3ccccc3nc2[nH]1	-1.01	
O=C1NC(=O)c2cc(Nc3ccccc3)c(Nc3ccccc3)cc21	-0.39	
N=C(N)c1ccc(OCCCCCOc2ccc(C(=N)N)cc2)cc1 (tested in a mixture with another compound)	-1.4	
CCCCCCN(CCCCCC)C(=O)Cc1c(-c2ccc(F)cc2)[nH]c2ccccc12	-16.8	
O=C(O)c1cc(=O)cc(C(=O)O)[nH]1	2.05	
O=c1onc2cnc3ccccc3n12	-6.49	
CC(C)[C@H](NC(=O)OCc1ccccc1)C(=O)N[C@H](C=O)Cc1ccccc1 (Cbz-Val-Phe-aldehyde)	-5.94	

Compound	activity change, negative = inhibition [%]	outcome
NCCS(=O)O	-3.11	
O=C(N[C@@H](Cc1ccccc1)C(=O)CCl)OCc1ccccc1	-2.1	
Nc1ccc(-c2nc3ccc(-c4nc5ccc(N)cc5[nH]4)cc3[nH]2)cc1	-1.18	
CCC(=O)N1CCN(C(=O)c2ccccc2)CC1	-0.659	
NCCCCN	-0.321	
CCCC(=O)NCCc1c2n(c3ccc(OC)cc13)CCCc1ccccc1-2	-3.71	
Cn1c(=O)[nH]c2ncn(C)c2c1=O	-1.51	
Cn1c(=O)c2[nH]c(C3CCCC3)nc2n(C)c1=O	-4.77	
CCCCOC(=O)NS(=O)(=O)c1sc(CC(C)C)cc1-c1ccc(Cn2c(CC)nc3c(C)cc(C)nc32)cc1	-3.8	
CCSC(=N)N	-6.03	
[Li+]	1.6	
NC(N)=NC(N)=Nc1cccc(Cl)c1	-1.29	
CC[C@H](NC(=O)c1c(C)c(-c2ccccc2)nc2ccccc12)c1ccccc1	-9.09	
Nn1nnc2ccccc21	0.0191	
NC(=O)c1ccccc1	2.72	
CCN(CC)CCOC(=O)c1cc(Cl)c(N)cc1OC	-0.177	
CCCc1c(-c2ccc(O)cc2)nn(-c2ccc(O)cc2)c1-c1ccc(O)cc1	-3.34	
CC[C@@H]1Cc2cc(O)ccc2C2=C1c1ccc(O)cc1C[C@H]2CC	135	
C/C(=C\c1ccc(C(=O)O)cc1)c1ccc2c(c1)C(C)(C)CCC2(C)C	-3.64	
OC1(c2ccc(Cl)cc2)CCN(Cc2c[nH]c3ccccc23)CC1	-5.33	
